Compound activity: PubChem, several laboratories
tim10-1 inh: growth inhibitors of tim10-1 mutant yeast; S. cerevisiae tim10-1 ts strain growth, BacTiter-Glo, 24 h; inhibition, % at 20 µM; hit rate 2.2% among 330,000;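 active = inhibition of at least 40%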;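 note: mutant grown at 25 °C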
Calb FLC: C. albicans growth modulation with fluconazole; C. albicans CaCi-2 (fluconazole-resistant clinical isolate) + fluconazole, Alamar Blue growth, 48 h; growth inhibition, % (test concentration not listed); hit rate 0.57% among 300,000;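 active = growth inhibition above about 58% in most replicates, limit read from the data, passing the limit was not always enough; inconclusive = exactly half the replicates above a set limit; inactive = most replicates below a set limit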;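 note: all wells also contain fluconazole at 8 µg/ml as a sub-toxic cotreatment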
TIM10 inh: TIM10 yeast growth inhibition; hit rate 1.4% among 330,000; S. cerevisiae TIM10 strain growth, BacTiter-Glo luminescence, 24 h; inhibition, % at 10 µM;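 active = inhibition of 40% or more at the single tested concentration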;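 note: wild-type TIM10 isogenic control strain grown at permissive 25 °C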
PfHsp90 yeast 2: inhibits growth of yeast expressing Plasmodium falciparum Hsp90; S. cerevisiae expressing PfHsp90, BacTiter-Glo ATP, 48 h; yeast lacking PDR1 and PDR3 efflux regulators; inhibition, % at 9.4 µM; hit rate 0.32% among 310,000;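 active = every replicate shows inhibition above about 80%, whatever the replicate mean, limit read from the data; inconclusive = mean inhibition reaches the set limit but some replicate falls short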
tim23-1 inh: growth inhibitors of tim23-1 mutant yeast; AID 463212; inhibition, % at 20 µM; S. cerevisiae tim23-1 growth, BacTiter-Glo luminescence, 24 h; hit rate 1.3% among 330,000;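 active = growth inhibition of the mutant yeast at or above 50%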;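 note: temperature-sensitive mutant grown at 25 °C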
SKKanGAS inh: blocks kanamycin growth of S. pyogenes SKKanGAS strain; BacTiter-Glo, 6 h; inhibition, % at 7.5 µM; hit rate 1.3% among 300,000; AID 1662;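 active = mean replicate score, as percent of positive control median, at least 50; inconclusive = mean below 50 but one replicate at or above 50; inactive = mean and every replicate below 50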;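 note: strain carries kanamycin resistance gene driven by streptokinase promoter and grows in 40 µg/ml kanamycin; loss of luminescence reflects streptokinase promoter inhibition or plain growth inhibition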
tim23-1 conf: tim23-1 yeast growth inhibition, confirmed | AID 463218 | shares compounds with tim23-1 inh | inhibition, % at 20 µM | S. cerevisiae tim23-1 growth, BacTiter-Glo luminescence, 24 h | hit rate 83% among 4,400;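 active = inhibition above about 39% in either of two replicate wells at 20 µM, limit read from the data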;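 note: temperature-sensitive tim23-1 mutant grown at 25 °C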
Large screens that a line does not name were inactive (follow-up assays come after a bar, where shown). Rows were chosen to be rich in hits. Some 4.7% of all compounds tested hit in one or more screens of this group.

COc1ccccc1N/C(=N/S(=O)(=O)c1ccc(C)cc1)c1ccccc1	none
COc1ccc(C2CC(=O)Oc3cc(C)cc(C)c32)cc1 (stereo not drawn)	none (no result: Calb FLC, SKKanGAS inh)
COc1ccc(CCNC(=S)Nc2ccc(C(C)C)cc2)cc1	tim23-1 inh 51 | tim23-1 conf inactive
N#C/C(=C\c1ccc(O)cc1)c1nc2ccccc2o1	tim23-1 inh 54 | tim23-1 conf 61
COc1ccccc1-c1sc2ccccc2c1-c1ccc(O)cc1	PfHsp90 yeast 2 114, tim23-1 inh 55 (no result: Calb FLC, SKKanGAS inh) | tim23-1 conf inactive
Cc1ccc2c(c1)C(=O)C(=O)N2Cc1ccc(Br)cc1	tim23-1 inh 68 (no result: Calb FLC, SKKanGAS inh) | tim23-1 conf inactive
Cc1ccc(-c2nc(Nc3ccc(O)cc3)c3ccccc3n2)cc1	tim23-1 inh 74 | tim23-1 conf 44
O=c1cc(-c2ccc(F)cc2)[nH][nH]1	none
CCCN1CCN(C(=O)c2cccc3c2C(=O)N(CCOC)C3)CC1	tim23-1 inh 96 | tim23-1 conf inactive
COc1ccc2oc(C)c(C(=O)c3ccccc3)c2c1	none
COc1ccc(N2CCN(C(=O)c3sc4nc(-c5ccc(F)cc5)cn4c3C)CC2)cc1	none
CC1=CC(C)(C)N(C(=O)CN2C(=O)CCC2=O)c2ccc(C)cc21	none
COCCOC(=O)/C(=C\c1cc(C(C)(C)C)c(O)c(C(C)(C)C)c1)C(C)=O	tim23-1 inh 59 | tim23-1 conf 58
Cc1ccc2c(c1)C(=O)C(=O)N2c1ccc(Cl)cc1	tim23-1 inh 66 (no result: Calb FLC, SKKanGAS inh) | tim23-1 conf 75
CN(Cc1nccs1)C(=O)C1CCC(=O)N(CCc2ccc(Cl)cc2)C1 (stereo not drawn)	none
COC(=O)[C@H](CC(C)C)NC(=O)c1cc2c(cn1)[nH]c1ccccc12	tim23-1 inh 59 | tim23-1 conf 63
COc1ccccc1/C=C/C(=O)OCC(=O)c1c(N)n(C)c(=O)n(C)c1=O	tim23-1 inh 95 | tim23-1 conf inactive
COc1ccccc1NC(=O)COC(=O)C1CC2CCCC(C1)C2=O (stereo not drawn)	none (no result: Calb FLC, SKKanGAS inh)
O=C(CCNS(=O)(=O)c1ccc(F)c(Cl)c1)NCc1ccccc1F	none (no result: Calb FLC, SKKanGAS inh)
CSC1=NC(C)(C)C=C(/C=C/c2ccc(Cl)cc2Cl)N1	none
COc1ccccc1C1CC(=O)Oc2cc(C)c(Br)c(C)c21 (stereo not drawn)	tim23-1 inh 60 (no result: Calb FLC, SKKanGAS inh) | tim23-1 conf 42
O=C(NC(=S)NCc1ccccc1)c1ccccc1	none
Cc1ccc(-c2nc(Nc3cccc(O)c3)c3ccccc3n2)cc1	tim23-1 inh 83 | tim23-1 conf inactive
COCCNC(=O)/C(C#N)=C/c1ccc(OCc2ccc(F)cc2)cc1	tim23-1 inh 56 | tim23-1 conf 48
COC(=O)N/N=C/c1ccccc1OCCOc1ccc(OC)cc1	tim23-1 inh 51 | tim23-1 conf 48
O=C(O)c1n[nH]c2c1CC(C1CCCCC1)CC2 (stereo not drawn)	none (no result: Calb FLC, PfHsp90 yeast 2, SKKanGAS inh)
CC(C)(C)c1csc(NC(=O)c2cccs2)n1	tim23-1 inh 56 | tim23-1 conf inactive
CCCc1cc(=O)[nH]c(SCC(=O)Nc2ccc(Br)cc2)n1	none
COc1ccc(C(=O)OC(C)CN2CCOCC2)cc1 (stereo not drawn)	none
Cn1c(C(=O)NCCc2c[nH]c3ccccc23)cc2sccc21	tim23-1 inh 57 | tim23-1 conf 57
CCN(CC)C(=O)Cn1cc(C(=O)C(=O)N2CCN(c3ccc([N+](=O)[O-])cc3)CC2)c2ccccc21	none
CCCOc1cc(N)ccc1C(=O)OCCN(CC)CC	none (no result: Calb FLC, SKKanGAS inh)
CC(C)NC(=S)N/N=C/C1=CCC2CC1C2(C)C (stereo not drawn)	tim23-1 inh 56 | tim23-1 conf inactive
Fc1cccc(CSc2ccc3nnc(-c4ccccn4)n3n2)c1	Calb FLC inconclusive (no result: PfHsp90 yeast 2)
COc1cc(NC(=S)N2CCN(S(=O)(=O)c3ccc(F)cc3)CC2)cc(OC)c1	none
COCCNC(=O)/C(C#N)=C/c1ccc(OCc2ccccc2)cc1	tim23-1 inh 55 | tim23-1 conf 53
O=S(=O)(c1ccc(Br)cc1Cl)N1CCN(CCO)CC1	none
O=C1/C(=C/c2cccs2)COc2ccccc21	tim23-1 inh 58 | tim23-1 conf 58
